# Pf Dd2 growth = Plasmodium falciparum Dd2 growth inhibition | P. falciparum Dd2 growth, SYBR Green, 72 h | Potency, µM (titrated, usually from 28.9 µM), for inactives: at the highest dose activity, negative = inhibition, usual class: inhibitors | 120,000 compounds, 4.3% hits | AID 1347417; active = well fitted inhibition curve with a large enough effect;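 also: plate controls were DMSO vehicle for no effect and reference drug for full effect; nearly all actives have a fitted effect of over 65% in size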
#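 Infected erythrocytes (Dd2, 0.3% parasitemia, 2.5% hematocrit final) are added to compound in RPMI-1640/Albumax II medium, grown 72 h at 37C in low oxygen, then lysed with saponin/Triton-X containing SYBR Green and read by fluorescence.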
# * = called active by the depositor; i = inactive; [ ] = another dose, or the depositor's remark. This is one part of a sample in which hits are shown more often than they occur. Potency is read from the fitted curve at half-maximal effect.
SMILES,Pf Dd2 growth
Cc1ccc(CN(C(=O)c2ccco2)c2ccc(CC(=O)N(C)Cc3ccccc3)cc2)cc1,-27%
O=C(c1ccccc1F)N1CCCC(c2noc(COc3ccccc3)n2)C1 (stereo not given),-6%
COCCNC(=O)c1nc(-c2cccc(C(F)(F)F)c2)c2ccccn12,i
COc1ccc(CCNC(=O)CCCCn2c(=O)c3ccccc3n(CC(=O)Nc3ccccc3C)c2=O)cc1OC,-18%
CC(C)C1CN(CC2CCC(N)CC2)CCC(=O)N1Cc1ccc(F)cc1 (stereo not given),-14%
OC1CC(c2cc(N3CCc4c(Cl)cccc4C3)ncn2)C1 (stereo not given),-15%
O=c1c2c(CO)c(-c3ccc(F)cc3)nn2ccn1CCOc1ccccc1,i
CNC(=O)Nc1ccc(C2(C(=O)N3CCN(c4cccc(Cl)c4)CC3)CCC2)cc1,i
COc1ccc(-c2nn(C)c3sc(C(=O)Nc4cccc(F)c4)cc23)cc1OC,2.5µM*
COc1ccc(-c2ccnc(N[C@H]3CO[C@H]4[C@@H]3OC[C@@H]4NC(=O)CC3(CC(=O)O)CCCC3)n2)cc1,-4%
CN(c1ccccc1)S(=O)(=O)c1ccc(NC(=O)c2nc(S(C)(=O)=O)ncc2Cl)cc1,15%[5.79 µM]
Cc1nc(C)c(C(=O)N2CC3CC(C2)[C@H]2CCCC(=O)N2C3)s1 (stereo not given in full),-9%
CCS(=O)(=O)N1CCC(N2C(=O)C3(CCCC3)C2c2ccccc2)CC1 (stereo not given),i
Cc1ccc(C2Cn3nnc(C(=O)N4CCN(C(=O)c5ccc(F)cc5)CC4)c3CO2)cc1 (stereo not given),0%
Cc1ccc(C(=O)N2CCCC3(CC(c4ccccn4)=NO3)C2)cc1 (stereo not given),4%
O=C(NCCCN1CCN(c2ccc(F)cc2)CC1)Nc1ccccc1Cl,7.9µM*
NC(=O)[C@H](Cc1ccc(O)cc1)NC(=O)C1=C[C@@H](NC(=O)c2cnccn2)[C@@H](O)[C@H](O)C1,1%
CC(C)(C)OC(=O)N1CCC(c2c(C(=O)N3CCN(Cc4ccccc4)CC3)cnn2-c2cccc(Cl)c2)CC1,3.2µM*
CCNC(=O)N1c2ccccc2CC1c1nc(C2CC2)no1 (stereo not given),i[5.79 µM]
CC(C)N1C(=O)C2(CCCC2)C1C(=O)N1CCc2ccccc21 (stereo not given),-10%
O=C(C1CCN(c2nc(-c3ccccc3)nc3c2CCC3)CC1)N1CCCNCC1,8.9µM*
COC(=O)c1c(-c2ccc(Cl)cc2)noc1N1CCN(c2ccc(F)cc2)CC1,-17%
CCC(CC)C(=O)N1CCCN(S(C)(=O)=O)c2ccccc21,2%
COc1cccc([C@@H]2CN(CC3CCOCC3)C[C@H]2C(=O)O)c1OC,-19%
O=C1C(c2ccc(F)cc2)N(Cc2ccccc2Cl)C(=O)CN1C1CCCCC1 (stereo not given),-14%
SMILES,Pf Dd2 growth
Cc1ccccc1Nc1c(-c2c[nH]c3ccccc23)nc2cccc(C)n12,20%
C[C@]1(O)CCN(C(=O)CCc2c[nH]c3ccccc23)C[C@@H]1O,4%
CCOc1ccc(NC(=O)c2nnn3cc(C)[nH]c(=O)c23)cc1,0.63µM*
Cc1ccc(CC(=O)N2CCC(c3n[nH]c(=O)n3-c3ccccc3)CC2)cc1,i
COc1ccc(-c2ccc3nc(-c4ccc(SC)cc4)oc3c2)c(OC)c1OC,i
CC(C)c1noc(-c2cn(C3CCN(C(=O)c4cccc(OC(F)(F)F)c4)C3)nn2)n1 (stereo not given),141%
COc1ccccc1N1CCN(C(=O)CSc2n[nH]c(-c3ccccc3)n2)CC1,-2%
O=C(c1ccc(Oc2ccccc2)cc1)N1CCNc2cnc(Nc3cccc(C(F)(F)F)c3)nc2C1,-2%
O=C(CC1=CCCCC1)N1CCC2(CC1)CN(c1ccncn1)CC2CO (stereo not given),i
CCOc1cccc(CN(C)C2CCc3nn(CC4CC4)c(=O)n3CC2)c1 (stereo not given),24%
CCN(C(=O)Cn1c(C)cc2nc3n(c(=O)c21)CCCCC3)c1cccc(C)c1,i
CCn1c2c(c(=O)n3ncc(C(=O)Nc4ccc(F)cc4Cl)c13)CN(Cc1ccc(OC)cc1)CC2,11µM*
COc1ccc(-c2cnc3[nH]cc(CC(=O)N4CCNC(=O)C4)c3c2)cc1,7.9µM*
COc1ccc2[nH]cc(CCN=C(NC(=O)c3cccc(Cl)c3)Nc3nc(C)cc(C)n3)c2c1,8.9µM*
CCOc1ccccc1CN1CCC2(CCN(C(=O)Nc3ccccc3)CC2)Oc2ccccc21,7.1µM*
Cc1cc(C)cc(NC2=N[C@H]3[C@@H](O)[C@H](O)C[C@H](C(=O)N4CCC(C(N)=O)CC4)[C@H]3S2)c1,-16%
CS(=O)(=O)c1ccc(OCC2(CNC(=O)c3ccc(C#N)cc3)C[C@@H](O)[C@@H](O)C2)cc1 (stereo not given in full),i
O=C(COc1ccc(F)cc1F)N1CCCC(Cc2nc3ccccc3[nH]2)C1 (stereo not given),i
CC(C)COc1ccc(C(=O)NCC2(N3CCN(C)CC3)CCCCC2)cc1,10µM*
CCOC(=O)C1CCN(C(=O)C2CCN(C3=NS(=O)(=O)C(c4ccc(C)cc4)=C3CC)CC2)CC1,11µM*
CN(C)c1cccc(-c2cnc(Nc3cccnc3)c3c2CCO3)c1,13µM*
COCCN1C(=O)CS(=O)(=O)C12CCN(C(=O)C1CC1)CC2,7%
C=CCn1nc(C(=O)N2CCOCC2)c2c1CCC(NCC1(c3ccccc3)CCOCC1)C2 (stereo not given),-12%
O=C1NCc2ccccc2CC12CCN(Cc1ccc(Cl)s1)C2 (stereo not given),-7%
Cc1cccc(CCNC(=O)C2CCCN(S(=O)(=O)c3ccc4c(c3)oc(=O)n4C)C2)c1 (stereo not given),-21%
SMILES,Pf Dd2 growth
CC1Oc2ccc(NC(=O)c3ccc(F)cc3)cc2CN(Cc2ccccc2F)C1=O (stereo not given),i
COCCNC(=O)[C@@H]1C[C@H](Oc2ccccc2)CN1C(=O)CCc1c(C)nn(C)c1C,25%
CCc1ccc(-n2c(-c3ccccc3)c(C)n3c4c(=O)n(C)c(=O)n(C)c4nc23)cc1,9%
O=C(C1CCCCC1)N1C[C@@H](CO)[C@H](c2ccncc2)C1,6%
CCn1cc(CN2CCC(N3C(=O)C4(CCCCC4)C3c3ccncc3)CC2)cn1 (stereo not given),-4%
COc1ccc(CCNC(=O)CCCn2c(=O)c3ccccc3n(CC(=O)Nc3cc(Cl)ccc3C)c2=O)cc1OC,-4%
CCc1nc2c(c(-c3ccc(O)cc3)n1)CCN(Cc1ccccc1C(F)(F)F)CC2,1.8µM*
CC(C)(C)c1ccc(C(=O)N(Cc2ccc(F)cc2)Cc2ccco2)cc1,-14%
CCOC(=O)c1c(C)oc2nc(C)nc(NCc3ccccc3OCC)c12,8.9µM*
CCOc1ccc2c(c1)c(=O)c(S(=O)(=O)c1ccc(CC)cc1)cn2Cc1cccc(Cl)c1,10µM*
CCC(=O)N1c2ccccc2CC1C(=O)NCCCN1CCN(c2ccc(F)cc2)CC1 (stereo not given),-13%
CCO[C@H]1CN(C(=O)c2ccc(Oc3ccccc3)o2)C[C@@H]1O,i
O=C1C(N2CCN(S(=O)(=O)c3cccs3)CC2)CCN1Cc1ccccn1 (stereo not given),i
O=C(NCc1ccc(F)cc1)[C@H]1CN(Cc2ccccc2)C[C@H]1C(=O)O,-13%
Cc1ccc(-n2c(C)cc(/C=C(\C#N)C(=O)Nc3ccc(C)c(C)c3)c2C)cc1,2%
N#Cc1ccc(C(=O)N2CCC(Cc3nc(-c4ccccc4)n[nH]3)C2)cc1 (stereo not given),i
O=C(Cn1cccc1-c1nc(-c2ccc3c(c2)OCO3)no1)NCc1ccc(Cl)cc1,5%
COc1ccc(-c2nn(-c3ccccc3C)cc2CN(C)Cc2cn(C)nc2C)cc1F,i
O=C(C1CCCC1)N1CC2(CCCN(Cc3c[nH]c4ccccc34)C2)Cc2ccccc21 (stereo not given),7.1µM*
CSCC(=O)N1CC[C@H](NC(=O)NC2CCCCC2)[C@H]1C(=O)N[C@H](Cc1c[nH]c2ccccc12)C(N)=O,-1%
O=C1Nc2ccccc2CC12CN(Cc1ccc(C(F)(F)F)cc1)C2,54%

# Screens deposited in PubChem by National Center for Advancing Translational Sciences (NCATS).
